{"source": "PubChem BioAssay", "key": {"[1]": {"assay": "P. berghei load reduction in hepatocytes – cell-based, HepG2, luciferase luminescence, HepG2 viability, primary screen (AID 624349; in the data active = parasite load remaining mostly below about 12%, no sharp cut-off; inactive = mostly above about 10%;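 also: 100% = mean of DMSO negative control wells on the same plate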)", "conditions": "P. berghei liver stage in HepG2, luciferase luminescence, concentration not given here; parasite load remaining: stronger effect = lower value; viability: measured here: HepG2 viability without parasites"}, "[2]": {"biological_target": "6-phosphogluconate dehydrogenase, decarboxylating (Homo sapiens) (UniProt P52209)", "sequence (P52209 whole entry, looked up)": "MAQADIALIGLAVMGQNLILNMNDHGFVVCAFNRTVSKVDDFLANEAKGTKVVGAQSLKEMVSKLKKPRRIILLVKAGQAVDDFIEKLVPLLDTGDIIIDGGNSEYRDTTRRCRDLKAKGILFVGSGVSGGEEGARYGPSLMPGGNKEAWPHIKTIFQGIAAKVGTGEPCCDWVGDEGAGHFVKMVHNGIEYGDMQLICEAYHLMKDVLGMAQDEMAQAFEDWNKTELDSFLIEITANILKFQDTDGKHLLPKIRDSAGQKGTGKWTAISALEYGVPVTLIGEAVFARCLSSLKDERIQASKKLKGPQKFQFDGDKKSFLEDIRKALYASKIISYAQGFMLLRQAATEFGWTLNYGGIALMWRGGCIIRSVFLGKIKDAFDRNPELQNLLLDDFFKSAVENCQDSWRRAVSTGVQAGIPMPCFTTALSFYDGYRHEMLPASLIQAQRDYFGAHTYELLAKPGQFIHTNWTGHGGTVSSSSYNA", "assay": "inhibition of human phosphogluconate dehydrogenase – biochemical, recombinant enzyme, NADPH absorbance, primary screen (AID 1159550)", "conditions": "recombinant 6PGD, NADPH absorbance 341 nm; at 10 µM; stronger effect = higher value"}, "[3]": {"assay": "viability loss with induced miR-34 in A549 – imaging, A549 dox-inducible miR-34, nuclei and caspase counts, primary screen (AID 1347080;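 active = compounds whose cell count with miR-34 switched on is under 0.7 times the count with it off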)", "conditions": "A549 miR-34 inducible, Hoechst nuclei count, 48 h"}, "[4]": {"assay": "MELAS cybrid and Rieske KO viability enhancers – cell-based, MELAS cybrids, Rieske KO mouse fibroblasts, CellTiter-Glo, primary screen (AID 1508586;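 active = mean z-score across replicates of 1.96 or higher in either the MELAS or the Rieske mutant cell line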;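 also: z relative to plate mean and SD of compound and empty wells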)", "conditions": "low glucose"}, "[5]": {"biological_target": "NAD(+) hydrolase SARM1 (Homo sapiens) (UniProt Q6SZW1)", "sequence (Q6SZW1 whole entry, looked up)": "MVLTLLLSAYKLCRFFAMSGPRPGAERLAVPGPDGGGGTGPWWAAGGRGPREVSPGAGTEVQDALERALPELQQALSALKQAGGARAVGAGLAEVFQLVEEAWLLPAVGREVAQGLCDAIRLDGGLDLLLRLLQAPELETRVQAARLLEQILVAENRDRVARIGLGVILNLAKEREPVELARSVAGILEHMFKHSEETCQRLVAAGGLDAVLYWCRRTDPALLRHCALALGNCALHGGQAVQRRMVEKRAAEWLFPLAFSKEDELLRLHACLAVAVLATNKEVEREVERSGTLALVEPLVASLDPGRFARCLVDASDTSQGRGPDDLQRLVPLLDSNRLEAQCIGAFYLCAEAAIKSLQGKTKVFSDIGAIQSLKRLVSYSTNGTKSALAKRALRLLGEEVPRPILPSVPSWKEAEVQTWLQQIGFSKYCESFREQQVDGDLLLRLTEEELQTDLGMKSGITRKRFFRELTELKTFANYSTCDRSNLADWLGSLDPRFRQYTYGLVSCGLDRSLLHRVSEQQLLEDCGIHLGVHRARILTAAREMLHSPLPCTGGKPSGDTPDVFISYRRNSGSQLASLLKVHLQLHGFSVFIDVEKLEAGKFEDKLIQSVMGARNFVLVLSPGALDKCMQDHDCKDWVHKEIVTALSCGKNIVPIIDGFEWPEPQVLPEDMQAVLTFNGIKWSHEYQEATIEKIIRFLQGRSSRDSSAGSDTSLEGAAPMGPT", "assay": "blocking NAD cleavage by SARM1 SAM-TIR – cell lysate, NAD-Glo luminescence (AID 1508614;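 active = compound whose remaining NAD level is above about 45 nM, limit read from the data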)", "conditions": "SAM-TIR HEK293T lysate NADase, at 1 µM, stronger effect = higher value"}, "[6]": {"biological_target": "Mitogen-activated protein kinase 7 (Homo sapiens) (UniProt Q13164)", "sequence (Q13164 whole entry, looked up, the tested form may be a part)": "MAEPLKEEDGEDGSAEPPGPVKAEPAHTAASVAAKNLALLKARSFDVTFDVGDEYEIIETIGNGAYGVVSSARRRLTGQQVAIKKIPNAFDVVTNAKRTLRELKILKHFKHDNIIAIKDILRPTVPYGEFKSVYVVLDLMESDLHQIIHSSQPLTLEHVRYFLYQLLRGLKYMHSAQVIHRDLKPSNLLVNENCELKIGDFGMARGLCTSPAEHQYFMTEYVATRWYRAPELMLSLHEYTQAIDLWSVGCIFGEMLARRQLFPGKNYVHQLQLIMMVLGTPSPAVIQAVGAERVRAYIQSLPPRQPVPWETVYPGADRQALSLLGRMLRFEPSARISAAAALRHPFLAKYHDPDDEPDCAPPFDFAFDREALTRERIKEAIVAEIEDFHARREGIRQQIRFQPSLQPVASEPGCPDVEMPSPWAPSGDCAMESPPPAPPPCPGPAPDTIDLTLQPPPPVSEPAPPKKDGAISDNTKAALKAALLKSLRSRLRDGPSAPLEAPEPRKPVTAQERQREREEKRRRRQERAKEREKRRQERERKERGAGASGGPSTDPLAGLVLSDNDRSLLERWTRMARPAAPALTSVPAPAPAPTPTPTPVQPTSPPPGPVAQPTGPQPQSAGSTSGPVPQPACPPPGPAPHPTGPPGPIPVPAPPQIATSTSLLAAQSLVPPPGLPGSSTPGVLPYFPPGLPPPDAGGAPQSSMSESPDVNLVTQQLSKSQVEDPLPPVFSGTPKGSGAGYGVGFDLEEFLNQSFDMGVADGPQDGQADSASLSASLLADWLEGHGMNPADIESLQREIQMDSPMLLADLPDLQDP", "assay": "Gal4-ERK5 driven luciferase induction – cell-based, HTS, primary screen (AID 1508626;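 active = luciferase signal above three times the same-plate solvent-only control wells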;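 also: luciferase driven by Gal4-ERK5 fusion binding five Gal4 sites before minimal TATA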)", "conditions": "HeLa Gal4-ERK5 transactivation, 18 h, at 5 µM, stronger effect = higher value"}, "[7]": {"assay": "galactose survival enhancers in mitochondrial complex I cybrids – cell-based, galactose medium, ATP luminescence, primary screen (AID 1645843;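 active = z-score of at least 1.8 in each of two replicates, scored against plate mean and spread of sample wells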;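 also: positive z means more ATP and so rescue of galactose-driven cybrid death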)", "conditions": "complex I mutant cybrid cells, 72 h, stronger effect = higher value"}, "[8]": {"assay": "viability loss in pontine glioma line – cell-based, SU-DIPG-XIII, MIPE4.0, CellTiter-Glo, qHTS, dose response (AID 1347061; cut-off not given, nearly all actives have AC50 up to about 37 µM;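 also: cells exposed to compound for 48 hours before readout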)", "conditions": "CellTiter-Glo ATP luminescence"}, "[9]": {"assay": "viability loss in pontine glioma line – cell-based, JHH-DIPG-1, MIPE4.0, CellTiter-Glo, qHTS, dose response (AID 1347062; cut-off not given, nearly all actives have AC50 up to about 27 µM;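 as to AC50: cells exposed to compound for two days before readout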)", "conditions": "JHH-DIPG-1 viability, CellTiter-Glo ATP luminescence"}, "[10]": {"assay": "viability loss in pontine glioma line – cell-based, SU-DIPG-IV, MIPE4.0, CellTiter-Glo, qHTS, dose response (AID 1347063; cut-off not given, nearly all actives have AC50 up to about 30 µM;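 also: compound exposure lasted 48 hours before the viability readout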)", "conditions": "CellTiter-Glo ATP luminescence"}, "[11]": {"conditions": "stronger effect = lower value, cell number ratio, induced over uninduced"}, "[12]": {"conditions": "measured here: relative caspase fold change +Dox/-Dox"}, "[13]": {"conditions": "measured here: total cells with miR-34 induction, stronger effect = lower value"}, "[14]": {"conditions": "measured here: total cells without miR-34 induction"}, "[15]": {"conditions": "MELAS cybrid survival, CellTiter-Glo 48 h, stronger effect = higher value"}, "[16]": {"conditions": "Rieske KO mouse fibroblast survival, CellTiter-Glo 72 h"}}, "note": "Values joined by “and” are separate entries in the source; they are usually repeats but may differ in a detail not shown here. Identical values can stand only once. Inconclusive results are not listed. Active and inactive are the calls of the source.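 The calls were made as follows, unless noted: active = at least 20% inhibition of 6-phosphogluconate dehydrogenase activity; inactive = the rest.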", "data": [{"smiles": "CCC[C@@H]1C[C@@H](C(=O)N[C@@H]([C@H]2O[C@H](SC)[C@H](O)[C@@H](O)[C@H]2O)[C@H](C)Cl)N(C)C1", "values": [{"measurement": "parasite load remaining", "setting": "[1]", "value": "69.6% (inactive) and 41% (inactive)"}, {"measurement": "viability", "setting": "[1]", "value": "232% and 102%"}, {"measurement": "inhibition", "setting": "[2]", "value": "8.56% (inactive)"}, {"measurement": "fold change", "setting": "[3]; [11]", "value": "0.93 (inactive) and 0.912 (inactive)"}, {"measurement": "fold change", "setting": "[3]; [12]", "value": "1.22 and 1"}, {"measurement": "cell count", "setting": "[3]; [13]", "value": "9830 and 9930"}, {"measurement": "cell count", "setting": "[3]; [14]", "value": "10600 and 10900"}, {"measurement": "z-score", "setting": "[4]; [15]", "value": "-0.831 (inactive) and -0.519 (inactive)"}, {"measurement": "z-score", "setting": "[4]; [16]", "value": "-0.0935 and -0.00307"}, {"measurement": "remaining NAD", "setting": "[5]", "value": "10 nM (inactive)"}, {"measurement": "luciferase signal", "setting": "[6]", "value": "136 AU (inactive)"}, {"measurement": "z-score", "setting": "[7]", "value": "-0.225 (inactive) and 0.615 (inactive)"}]}, {"smiles": "C=C1CC[C@@H]2[C@](C)(CO)[C@H](O)CC[C@@]2(C)[C@@H]1C/C=C1/C(=O)OC[C@H]1O", "values": [{"measurement": "inhibition", "setting": "[2]", "value": "-4.69% (inactive)"}, {"measurement": "luciferase signal", "setting": "[6]", "value": "176 AU (active)"}]}, {"smiles": "COc1ccc(CCC(=O)c2c(O)cc(O[C@@H]3O[C@H](CO)[C@@H](O)[C@H](O)[C@H]3O[C@@H]3O[C@@H](C)[C@H](O)[C@@H](O)[C@H]3O)cc2O)cc1O", "values": [{"measurement": "inhibition", "setting": "[2]", "value": "-14.9% (inactive)"}, {"measurement": "AC50", "setting": "[8]", "value": "2350 nM (active)"}, {"measurement": "outcome", "setting": "[9]", "value": "inactive"}, {"measurement": "outcome", "setting": "[10]", "value": "inactive"}, {"measurement": "luciferase signal", "setting": "[6]", "value": "36 AU (inactive)"}]}, {"smiles": "O=C(O)c1cc(=O)c2ccc(Cl)cc2[nH]1", "values": [{"measurement": "inhibition", "setting": "[2]", "value": "15.5% (inactive)"}, {"measurement": "fold change", "setting": "[3]; [11]", "value": "0.965 (inactive)"}, {"measurement": "fold change", "setting": "[3]; [12]", "value": 1.21}, {"measurement": "cell count", "setting": "[3]; [13]", "value": 8410}, {"measurement": "cell count", "setting": "[3]; [14]", "value": 8710}, {"measurement": "z-score", "setting": "[7]", "value": "-0.2 (inactive)"}]}, {"smiles": "O=C(O)C1=CCNCC1", "values": [{"measurement": "inhibition", "setting": "[2]", "value": "13% (inactive)"}, {"measurement": "fold change", "setting": "[3]; [11]", "value": "1 (inactive) and 0.973 (inactive)"}, {"measurement": "fold change", "setting": "[3]; [12]", "value": "1.35 and 1.1"}, {"measurement": "cell count", "setting": "[3]; [13]", "value": "9950 and 8720"}, {"measurement": "cell count", "setting": "[3]; [14]", "value": "9930 and 8960"}, {"measurement": "z-score", "setting": "[7]", "value": "0.645 (inactive) and -0.22 (inactive)"}]}, {"smiles": "CC1(C)[C@@H](O)CC[C@]2(C)[C@H]3C(=O)C=C4[C@@H]5C[C@@](C)(C(=O)O)CC[C@]5(C)CC[C@@]4(C)[C@]3(C)CC[C@@H]12", "values": [{"measurement": "inhibition", "setting": "[2]", "value": "6.1% (inactive)"}, {"measurement": "outcome", "setting": "[8]", "value": "inactive"}, {"measurement": "outcome", "setting": "[9]", "value": "inactive"}, {"measurement": "outcome", "setting": "[10]", "value": "inactive"}, {"measurement": "remaining NAD", "setting": "[5]", "value": "10 nM (inactive)"}, {"measurement": "luciferase signal", "setting": "[6]", "value": "56 AU (inactive)"}]}, {"smiles": "CC1(C)[C@@H](O[C@H]2O[C@H](C(=O)O)[C@@H](O)[C@H](O)[C@H]2O[C@@H]2O[C@H](C(=O)O)[C@@H](O)[C@H](O)[C@H]2O)CC[C@]2(C)[C@H]3C(=O)C=C4[C@@H]5C[C@@](C)(C(=O)O)CC[C@]5(C)CC[C@@]4(C)[C@]3(C)CC[C@@H]12", "values": [{"measurement": "inhibition", "setting": "[2]", "value": "11% (inactive)"}, {"measurement": "outcome", "setting": "[8]", "value": "inactive"}, {"measurement": "outcome", "setting": "[9]", "value": "inactive"}, {"measurement": "outcome", "setting": "[10]", "value": "inactive"}]}, {"smiles": "CC[C@@]1(O)C[C@H](O[C@H]2C[C@H](N(C)C)[C@H](O[C@H]3C[C@H](O)[C@H](O[C@H]4CCC(=O)[C@H](C)O4)[C@H](C)O3)[C@H](C)O2)c2c(cc3c(c2O)C(=O)c2c(O)cccc2C3=O)[C@H]1C(=O)OC", "values": [{"measurement": "parasite load remaining", "setting": "[1]", "value": "-0.835% (inactive)"}, {"measurement": "viability", "setting": "[1]", "value": 14.5, "unit": "%"}, {"measurement": "inhibition", "setting": "[2]", "value": "13.5% (inactive)"}, {"measurement": "AC50", "setting": "[9]", "value": "332 nM (active)"}, {"measurement": "AC50", "setting": "[10]", "value": "469 nM (active)"}, {"measurement": "fold change", "setting": "[3]; [11]", "value": "1.94 (inactive)"}, {"measurement": "fold change", "setting": "[3]; [12]", "value": 0.972}, {"measurement": "cell count", "setting": "[3]; [13]", "value": 1190}, {"measurement": "cell count", "setting": "[3]; [14]", "value": 612}, {"measurement": "z-score", "setting": "[4]; [15]", "value": 0.116}, {"measurement": "z-score", "setting": "[4]; [16]", "value": 2.56}, {"measurement": "z-score", "setting": "[7]", "value": "-1.88 (inactive)"}]}, {"smiles": "COc1cc([C@@H]2c3cc4c(cc3[C@H](O)[C@H]3COC(=O)[C@@H]23)OCO4)cc(OC)c1OC", "values": [{"measurement": "inhibition", "setting": "[2]", "value": "1.7% (inactive)"}, {"measurement": "AC50", "setting": "[9]", "value": "235 nM (active)"}, {"measurement": "AC50", "setting": "[10]", "value": "37.2 nM (active)"}, {"measurement": "luciferase signal", "setting": "[6]", "value": "76 AU (inactive)"}]}, {"smiles": "COC1=C(OC)C(=O)C(C/C=C(\\C)CC/C=C(\\C)CC/C=C(\\C)CC/C=C(\\C)CC/C=C(\\C)CC/C=C(\\C)CC/C=C(\\C)CC/C=C(\\C)CC/C=C(\\C)CCC=C(C)C)=C(C)C1=O", "values": [{"measurement": "inhibition", "setting": "[2]", "value": "-47.9% (inactive)"}, {"measurement": "outcome", "setting": "[8]", "value": "inactive"}, {"measurement": "outcome", "setting": "[9]", "value": "inactive"}]}, {"smiles": "C[C@@H]1[C@H](O)[C@@H](C)/C=C/C=C/C=C/C=C/C=C/C=C/C=C/[C@H](O[C@@H]2O[C@H](C)[C@@H](O)[C@H](N)[C@@H]2O)C[C@@H]2O[C@](O)(C[C@@H](O)C[C@@H](O)[C@H](O)CC[C@@H](O)C[C@@H](O)CC(=O)O[C@H]1C)C[C@H](O)[C@H]2C(=O)O", "values": [{"measurement": "parasite load remaining", "setting": "[1]", "value": "70.3% (inactive)"}, {"measurement": "viability", "setting": "[1]", "value": 129, "unit": "%"}, {"measurement": "inhibition", "setting": "[2]", "value": "-10.9% (inactive)"}, {"measurement": "AC50", "setting": "[8]", "value": "833 nM (active)"}, {"measurement": "AC50", "setting": "[9]", "value": "1320 nM (active)"}, {"measurement": "AC50", "setting": "[10]", "value": "6620 nM (active)"}, {"measurement": "fold change", "setting": "[3]; [11]", "value": "0.894 (inactive)"}, {"measurement": "fold change", "setting": "[3]; [12]", "value": 1.05}, {"measurement": "cell count", "setting": "[3]; [13]", "value": 7670}, {"measurement": "cell count", "setting": "[3]; [14]", "value": 8570}, {"measurement": "z-score", "setting": "[4]; [15]", "value": "-0.838 (inactive)"}, {"measurement": "z-score", "setting": "[4]; [16]", "value": -0.728}, {"measurement": "remaining NAD", "setting": "[5]", "value": "10 nM (inactive)"}, {"measurement": "luciferase signal", "setting": "[6]", "value": "92 AU (inactive)"}]}]}
